# Laboratory results as given in the supplement of paper PMC8728848.
# This excerpt belongs to a sample that is enriched for the strongest signals.
# Experiments:
# Assay in all cases: glycan array binding signal (z-score within array); higher = stronger binding
# Details in all cases: glycan notation: IUPAC condensed, linker removed
# [1] = target: Fuc(a1-2)Gal(b1-3)GalNAc(b1-3)Gal
# Outline: (§1)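 Glycan array data came from 3228 arrays in the Consortium for Functional Glycomics database, and only arrays with an available protein sequence were kept. Glycan names were put into IUPAC-condensed notation, and columns mapping to the same glycan were averaged. The binding signal is a within-array Z-score, averaged across arrays of one protein sequence run at different concentrations or buffers and across linkers. A negative Z-score can be read as non-binding.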
# [2] = target: Fuc(a1-2)Gal(b1-3)GlcNAc(b1-3)GalNAc
# Outline: as §1
# [3] = target: Fuc(a1-2)Gal(b1-4)Glc
# Outline: as §1
# [4] = target: Fuc(a1-2)Gal(b1-4)GlcNAc6S
# Outline: as §1
# [5] = target: Fuc(a1-2)Gal(b1-4)[Fuc(a1-3)]GlcNAc(b1-2)[Fuc(a1-2)Gal(b1-4)[Fuc(a1-3)]GlcNAc(b1-4)]Man(a1-3)[Fuc(a1-2)Gal(b1-4)[Fuc(a1-3)]GlcNAc(b1-2)Man(a1-6)]Man(b1-4)GlcNAc(b1-4)GlcNAc
# Outline: as §1
# [6] = target: Fuc(a1-2)Gal(b1-4)[Fuc(a1-3)]GlcNAc(b1-3)Gal(b1-4)[Fuc(a1-3)]GlcNAc(b1-3)Gal(b1-4)[Fuc(a1-3)]GlcNAc
# Outline: as §1
# [7] = target: Fuc(a1-2)[Gal(a1-3)]Gal(b1-4)GlcNAc(b1-2)Man(a1-3)[Fuc(a1-2)[Gal(a1-3)]Gal(b1-4)GlcNAc(b1-2)Man(a1-6)]Man(b1-4)GlcNAc(b1-4)GlcNAc
# Outline: as §1
# [8] = target: Fuc(a1-2)[Gal(a1-4)]Gal(b1-4)GlcNAc
# Outline: as §1
# [9] = target: Fuc(a1-2)[GalNAc(a1-3)]Gal(b1-4)GlcNAc(b1-3)GalNAc
# Outline: as §1
# [10] = target: Fuc(a1-3)[Gal(b1-4)]GlcNAc(b1-6)GalNAc
# Outline: as §1
# [11] = target: Fuc(a1-3)[Gal3S(b1-4)]Glc
# Outline: as §1
# [12] = target: Fuc(a1-3)[GalNAc(b1-4)]GlcNAc
# Outline: as §1
# [13] = target: Gal(a1-3)Gal(b1-3)GlcNAc
# Outline: as §1
# [14] = target: Gal(a1-4)Gal(b1-4)GlcNAc(b1-2)Man(a1-3)[Gal(a1-4)Gal(b1-4)GlcNAc(b1-2)Man(a1-6)]Man(b1-4)GlcNAc(b1-4)GlcNAc
# Outline: as §1
# [15] = target: Gal(b1-3)GalNAc
# Outline: as §1
# [16] = target: Gal(b1-3)GalNAc(b1-4)Gal(b1-4)Glc
# Outline: as §1
# [17] = target: Gal(b1-3)GlcNAc(a1-6)Gal(b1-4)GlcNAc
# Outline: as §1
# [18] = target: Gal(b1-3)GlcNAc(b1-3)Gal(b1-4)GlcNAc(b1-2)Man(a1-3)[Gal(b1-3)GlcNAc(b1-3)Gal(b1-4)GlcNAc(b1-2)Man(a1-6)]Man(b1-4)GlcNAc(b1-4)GlcNAc
# Outline: as §1
# [19] = target: Gal(b1-3)[Fuc(a1-4)]GlcNAc(b1-3)Gal(b1-4)[Fuc(a1-3)]GlcNAc
# Outline: as §1
# [20] = target: Gal(b1-4)Gal
# Outline: as §1
# [21] = target: Gal(b1-4)GlcNAc(b1-2)Man(a1-6)[GlcNAc(b1-2)Man(a1-3)]Man(b1-4)GlcNAc(b1-4)GlcNAc
# Outline: as §1
# [22] = target: Gal(b1-4)GlcNAc(b1-3)Gal(b1-4)GlcNAc(b1-3)Gal(b1-4)GlcNAc(b1-3)Gal(b1-4)GlcNAc(b1-3)Gal(b1-4)GlcNAc(b1-2)Man(a1-3)[Gal(b1-4)GlcNAc(b1-3)Gal(b1-4)GlcNAc(b1-3)Gal(b1-4)GlcNAc(b1-3)Gal(b1-4)GlcNAc(b1-3)Gal(b1-4)GlcNAc(b1-2)Man(a1-6)]Man(b1-4)GlcNAc(b1-4)GlcNAc
# Outline: as §1
# [23] = target: Gal(b1-4)GlcNAc(b1-3)Gal(b1-4)GlcNAc(b1-3)Gal(b1-4)GlcNAc(b1-3)Gal(b1-4)GlcNAc(b1-3)Gal(b1-4)GlcNAc(b1-2)[Gal(b1-4)GlcNAc(b1-3)Gal(b1-4)GlcNAc(b1-3)Gal(b1-4)GlcNAc(b1-3)Gal(b1-4)GlcNAc(b1-3)Gal(b1-4)GlcNAc(b1-6)]Man(a1-6)[Gal(b1-4)GlcNAc(b1-3)Gal(b1-4)GlcNAc(b1-3)Gal(b1-4)GlcNAc(b1-3)Gal(b1-4)GlcNAc(b1-3)Gal(b1-4)GlcNAc(b1-2)Man(a1-3)]Man(b1-4)GlcNAc(b1-4)[Fuc(a1-6)]GlcNAc
# Outline: as §1
# [24] = target: Gal3S(b1-4)[Fuc(a1-3)]Glc6S
# Outline: as §1
# [25] = target: Gal6S(b1-4)GlcNAc6S
# Outline: as §1
# [26] = target: GalNAc(b1-4)GlcNAc(b1-2)Man
# Outline: as §1
# [27] = target: GalNAc(b1-4)GlcNAc6S
# Outline: as §1
# [28] = target: GalNAc3S(b1-4)[Fuc(a1-3)]GlcNAc
# Outline: as §1
# [29] = target: GlcA(b1-3)Gal
# Outline: as §1
# [30] = target: GlcNAc(a1-6)Gal(b1-4)GlcNAc
# Outline: as §1
# [31] = target: GlcNAc(b1-2)[GlcNAc(b1-4)]Man(a1-3)[GlcNAc(b1-2)Man(a1-6)]Man(b1-4)GlcNAc(b1-4)GlcNAc
# Outline: as §1
# [32] = target: GlcNAc(b1-3)Gal(b1-4)Glc
# Outline: as §1
# [33] = target: GlcNAc(b1-4)GlcNAc
# Outline: as §1
# [34] = target: GlcNAc(b1-4)[GlcNAc(b1-6)]GalNAc
# Outline: as §1
# [35] = target: Man(a1-2)Man(a1-2)Man(a1-3)Man
# Outline: as §1
# [36] = target: Man(a1-2)Man(a1-3)[Man(a1-2)Man(a1-6)]Man(a1-6)[Man(a1-2)Man(a1-2)Man(a1-3)]Man
# Outline: as §1
# [37] = target: Neu5Ac(a2-3)Gal
# Outline: as §1
# [38] = target: Neu5Ac(a2-3)Gal(b1-3)GlcNAc(b1-2)Man(a1-3)[Neu5Ac(a2-3)Gal(b1-3)GlcNAc(b1-2)Man(a1-6)]Man(b1-4)GlcNAc(b1-4)GlcNAc
# Outline: as §1
# [39] = target: Neu5Ac(a2-3)Gal(b1-3)[Fuc(a1-4)]GlcNAc(b1-3)Gal(b1-4)[Fuc(a1-3)]GlcNAc
# Outline: as §1
# [40] = target: Neu5Ac(a2-3)Gal(b1-4)Glc
# Outline: as §1
# [41] = target: Neu5Ac(a2-3)[Neu5Ac(a2-6)]GalNAc
# Outline: as §1
# [42] = target: Neu5Ac(b2-6)GalNAc
# Outline: as §1
binder,measurement,setting,value
FimA (Actinomyces oris) (protein) MHHHHHHSSGVDLGTENLYFQSNAETPNYGNIKTDATGSLVIHKHLTGGGKDIGTPTGTAQNADDKGPAVEGVVFTAYPITDINLKDPAGWDTISNLSRTGVPDSACANPAAPTLGAHQFGTPKVSPATTKEGLATITEMPVQAYLVCETTTPGDIVQKAKPFVVTIPHPNTAAGADGQWIYDVNVYPKNEAIDVDKTIQAQKLNGYGVGSLIKFPVESTAPTLDAKSFYKYFQLKDTLDERLSEVTATDVSLEGTPLQPTDYKVETKQQTVTVTFTAEGLKKIKAAPGKKVSAVFQGKVTKAGNGAITNRAQVISDTLYAEQPPTPETPPTDPENPPTSDEVISRWGDLSIKKVDTHQQGQTKAGLQGAQFQLYKAKNAYANTCSNEKEGAPIAINGQTTLTTDAQGAIDIKGLFISDSIDGADRDNQVNAMERCYVLVETKAPAGYVLPAGNGAATPVKVKAGEETTDNVTVENTKQSVPGLPLTG,glycan array binding signal (z-score),[1],11.8
same,glycan array binding signal (z-score),[2],-0.927
same,glycan array binding signal (z-score),[3],-0.719
same,glycan array binding signal (z-score),[4],-0.627
same,glycan array binding signal (z-score),[5],-0.358
same,glycan array binding signal (z-score),[6],-0.317
same,glycan array binding signal (z-score),[7],5.11
same,glycan array binding signal (z-score),[8],5.14
same,glycan array binding signal (z-score),[9],-0.408
same,glycan array binding signal (z-score),[10],-0.64
same,glycan array binding signal (z-score),[11],-0.294
same,glycan array binding signal (z-score),[12],3.5
same,glycan array binding signal (z-score),[13],-0.412
same,glycan array binding signal (z-score),[14],-0.497
same,glycan array binding signal (z-score),[15],0.278
same,glycan array binding signal (z-score),[16],3.27
same,glycan array binding signal (z-score),[17],-0.165
same,glycan array binding signal (z-score),[18],-0.744
same,glycan array binding signal (z-score),[19],0.459
same,glycan array binding signal (z-score),[20],0.292
same,glycan array binding signal (z-score),[21],-0.044
same,glycan array binding signal (z-score),[22],3.42
same,glycan array binding signal (z-score),[23],5.1
same,glycan array binding signal (z-score),[24],3.23
same,glycan array binding signal (z-score),[25],4.75
same,glycan array binding signal (z-score),[26],-0.783
same,glycan array binding signal (z-score),[27],4.1
same,glycan array binding signal (z-score),[28],-0.099
same,glycan array binding signal (z-score),[29],0.311
same,glycan array binding signal (z-score),[30],-1.18
same,glycan array binding signal (z-score),[31],-0.403
same,glycan array binding signal (z-score),[32],-0.311
same,glycan array binding signal (z-score),[33],-0.621
same,glycan array binding signal (z-score),[34],-0.564
same,glycan array binding signal (z-score),[35],4.88
same,glycan array binding signal (z-score),[36],-0.88
same,glycan array binding signal (z-score),[37],-0.143
same,glycan array binding signal (z-score),[38],-0.233
same,glycan array binding signal (z-score),[39],0.196
same,glycan array binding signal (z-score),[40],-0.06
same,glycan array binding signal (z-score),[41],0.518
same,glycan array binding signal (z-score),[42],-0.85
